Measured values published in PubChem BioAssay AID1159580 (chemical genetic matrix, 2015).
“And” between values parts separate entries of the source, which are not always exact repeats. Equal values may be shown once. In all, about 5,500 compounds went through this assay and about 2,000 (36%) were called active. Inconclusive results (about 18%) are left out. Cut-off read from the data, not from the text of the source: active = normalized growth mostly below about 0.91 (no sharp cut-off); inconclusive = no clear call, values can overlap the other calls; inactive = mostly above about 0.92. This is one part of the list.

Test: chemical genetic growth profiling, strain panel (AID 1159580);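 note: tested at 20 µM; growth read once vehicle control cultures reached saturation at 30 °C; 1 = growth at the plate median or of vehicle wells; lower values mean less growth of the strain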
Details: growth OD

Measured: normalized growth

CC1COc2c(N3CCN(C)CC3)c(F)cc3c(=O)c(C(=O)O)cn1c23 (stereo not drawn)
inactive: S. cerevisiae deletion strains, locus YJR066W, strain TOR1, active compounds read low 0.948 | S. cerevisiae deletion strains, locus YKL009W, strain mrt4, active compounds read low 1.03 | S. cerevisiae deletion strains, locus YKL068W, active compounds read low 1.02 | S. cerevisiae deletion strains, locus YKL085W, strain MDH1 (second series), active compounds read low 1 | S. cerevisiae deletion strains, locus YKL085W, strain MDH1, active compounds read low 1 | S. cerevisiae deletion strains, locus YKL160W, strain elf1, active compounds read low 0.971 | S. cerevisiae deletion strains, locus YKL190W, strain CNB1, active compounds read low 1.01 | S. cerevisiae deletion strains, locus YKR001C, strain vps1, active compounds read low 1.03 | S. cerevisiae deletion strains, locus YKR026C, strain gcn3, active compounds read low 0.988 | S. cerevisiae deletion strains, locus YKR091W, strain srl3, active compounds read low 0.984 | S. cerevisiae deletion strains, locus YLL001W, strain dnm1, active compounds read low 0.958 | S. cerevisiae deletion strains, locus YLL026W, active compounds read low 0.998 | S. cerevisiae deletion strains, locus YLL041C, strain sdh2, active compounds read low 0.987 | S. cerevisiae deletion strains, locus YLR027C, strain aat2, active compounds read low 0.997 | S. cerevisiae deletion strains, locus YLR039C, strain RIC1, active compounds read low 1.03 | S. cerevisiae deletion strains, locus YLR058C, strain SHM2, active compounds read low 1.01 | S. cerevisiae deletion strains, locus YLR102C, strain apc9, active compounds read low 1.02 | S. cerevisiae deletion strains, locus YLR113W, strain HOG1, active compounds read low 0.942 | S. cerevisiae deletion strains, locus YLR221C, strain rsa3, active compounds read low 0.979 | S. cerevisiae deletion strains, locus YLR258W, strain gsy2, active compounds read low 0.994 | S. cerevisiae deletion strains, locus YLR262C, strain YPT6 (second series), active compounds read low 0.966 | S. cerevisiae deletion strains, locus YLR262C, strain YPT6, active compounds read low 1.07 | S. cerevisiae deletion strains, locus YLR268W, strain sec22, active compounds read low 1.01 | S. cerevisiae deletion strains, locus YLR320W, strain mms22, active compounds read low 0.961 | S. cerevisiae deletion strains, locus YLR330W, strain CHS5, active compounds read low 1.01 | S. cerevisiae deletion strains, locus YLR342W, strain FKS1 (second series), active compounds read low 1 | S. cerevisiae deletion strains, locus YLR342W, strain FKS1, active compounds read low 0.976 | S. cerevisiae deletion strains, locus YLR357W, strain rsc2, active compounds read low 0.967 | S. cerevisiae deletion strains, locus YLR370C, strain arc18, active compounds read low 0.98 | S. cerevisiae deletion strains, locus YLR371W, strain rom2, active compounds read low 1.02 | S. cerevisiae deletion strains, locus YLR384C, strain iki3, active compounds read low 0.965 | S. cerevisiae deletion strains, locus YLR418C, strain cdc73, active compounds read low 1.02 | S. cerevisiae deletion strains, locus YML016C, strain PPZ1, active compounds read low 1 | S. cerevisiae deletion strains, locus YML032C, strain rad52, active compounds read low 1.01 | S. cerevisiae deletion strains, locus YML120C, strain ndi1, active compounds read low 0.984 | S. cerevisiae deletion strains, locus YML124C, strain tub3, active compounds read low 1.01 | S. cerevisiae deletion strains, locus YMR058W, strain fet3, active compounds read low 0.985 | S. cerevisiae deletion strains, locus YMR078C, strain ctf18, active compounds read low 1.01 | S. cerevisiae deletion strains, locus YMR125W, strain sto1, active compounds read low 0.981 | S. cerevisiae deletion strains, locus YMR129W, active compounds read low 0.99 | S. cerevisiae deletion strains, locus YMR205C, strain PFK2, active compounds read low 0.959 | S. cerevisiae deletion strains, locus YMR223W, strain ubp8, active compounds read low 1.02 | S. cerevisiae deletion strains, locus YMR231W, strain pep5, active compounds read low 0.981 | S. cerevisiae deletion strains, locus YMR307W, strain GAS1, active compounds read low 1.09 | S. cerevisiae deletion strains, locus YNL067W, strain RPL9B, active compounds read low 1 | S. cerevisiae deletion strains, locus YNL071W, strain lat1, active compounds read low 0.987 | S. cerevisiae deletion strains, locus YNL128W, strain TEP1, active compounds read low 1.03 | S. cerevisiae deletion strains, locus YNL153C, strain GIM3, active compounds read low 1.05 | S. cerevisiae deletion strains, locus YNL183C, strain NPR1, active compounds read low 0.928 | S. cerevisiae deletion strains, locus YNL197C, strain WHI3, active compounds read low 1.01 | S. cerevisiae deletion strains, locus YNL209W, strain ssb2, active compounds read low 0.988 | S. cerevisiae deletion strains, locus YNL224C, strain SQS1, active compounds read low 1.01 | S. cerevisiae deletion strains, locus YNL233W, strain BNI4, active compounds read low 1 | S. cerevisiae deletion strains, locus YNL248C, strain rpa49, active compounds read low 0.982 | S. cerevisiae deletion strains, locus YNL250W, strain rad50, active compounds read low 1.01 | S. cerevisiae deletion strains, locus YNL271C, strain bni1, active compounds read low 1.02 | S. cerevisiae deletion strains, locus YNL298W, strain CLA4, active compounds read low 1.02 | S. cerevisiae deletion strains, locus YNL307C, strain MCK1, active compounds read low 1.02 | S. cerevisiae deletion strains, locus YNL322C, strain KRE1 (second series), active compounds read low 0.978 | S. cerevisiae deletion strains, locus YNL322C, strain KRE1, active compounds read low 0.995 | S. cerevisiae deletion strains, locus YNR049C, strain mso1, active compounds read low 0.986 | S. cerevisiae deletion strains, locus YNR052C, strain pop2, active compounds read low 1.03 | S. cerevisiae deletion strains, locus YOL006C, strain TOP1, active compounds read low 1.02 | S. cerevisiae deletion strains, locus YOL012C, strain htz1 1.78 | S. cerevisiae deletion strains, locus YOL147C, strain pex11, active compounds read low 1.01 | S. cerevisiae deletion strains, locus YOR001W, strain rrp6, active compounds read low 1.01 | S. cerevisiae deletion strains, locus YOR061W, strain CKA2, active compounds read low 1.01 | S. cerevisiae deletion strains, locus YOR069W, strain VPS5, active compounds read low 1 | S. cerevisiae deletion strains, locus YOR070C, strain gyp1, active compounds read low 0.994 | S. cerevisiae deletion strains, locus YOR080W, strain dia2, active compounds read low 0.984 | S. cerevisiae deletion strains, locus YOR083W, strain WHI5 (second series), active compounds read low 1.02 | S. cerevisiae deletion strains, locus YOR083W, strain WHI5, active compounds read low 0.953 | S. cerevisiae deletion strains, locus YOR106W, strain vam3, active compounds read low 0.971 | S. cerevisiae deletion strains, locus YOR136W, strain idh2, active compounds read low 1.01 | S. cerevisiae deletion strains, locus YOR144C, strain elg1, active compounds read low 1.01 | S. cerevisiae deletion strains, locus YOR184W, strain ser1, active compounds read low 1.02 | S. cerevisiae deletion strains, locus YOR231W, strain MKK1, active compounds read low 0.972 | S. cerevisiae deletion strains, locus YOR265W, strain rbl2, active compounds read low 0.989 | S. cerevisiae deletion strains, locus YOR270C, strain vph1, active compounds read low 0.965 | S. cerevisiae deletion strains, locus YOR290C, strain snf2, active compounds read low 0.985 | S. cerevisiae deletion strains, locus YOR316C, strain cot1, active compounds read low 1.01 | S. cerevisiae deletion strains, locus YPL051W, strain arl3, active compounds read low 0.98 | S. cerevisiae deletion strains, locus YPL055C, strain LGE1, active compounds read low 1.03 and 1.01 | S. cerevisiae deletion strains, locus YPL078C, strain atp4, active compounds read low 0.966 | S. cerevisiae deletion strains, locus YPL106C, strain sse1, active compounds read low 0.965 | S. cerevisiae deletion strains, locus YPL240C, strain hsp82, active compounds read low 0.999 | S. cerevisiae deletion strains, locus YPL256C, strain CLN2, active compounds read low 1 | S. cerevisiae deletion strains, locus YPR119W, strain clb2, active compounds read low 1.01 | S. cerevisiae deletion strains, locus YPR141C, strain kar3, active compounds read low 1.01 | S. cerevisiae deletion strains, locus YPR163C, strain tif3, active compounds read low 1.01 | S. cerevisiae deletion strains, locus YPR167C, strain met16, active compounds read low 1.01 | S. cerevisiae deletion strains, strain wtn01, active compounds read low 1.01 | S. cerevisiae strains, strain wild type, active compounds read low 1.01
